Experimental data reported in PubChem BioAssay AID1498 (National Center for Advancing Translational Sciences (NCATS), 2009).
Results filed as inconclusive are left out. Calls of active or inactive are those of the source. Calls follow the shape of the full dose curve.

Assay: Confirmation Concentration-Response Assay for Modulators of Lamin A Splicing
Conditions: RFP activity: RFP channel at top concentration, at 46.1 µM; ratio activity: GFP/RFP ratio at top concentration, at 46.1 µM
From the text: NCGC Assay Overview: Hutchinson-Gilford Progeria Syndrome (HGPS) is a pediatric premature aging disease caused by a spontaneous mutation in the lamin A/C (LMNA) gene. The mutation activates a cryptic splice site in the LMNA pre-mRNA which results in production of a pre-lamin A protein that cannot be processed properly. The mutant protein accumulates in the nucleus and negatively affects numerous cellular functions. Correction of the splicing defect in HGPS patient cells using a targeted oligonucleotide (exo11) leads to reversal of the cellular disease phenotypes. To identify small molecule modulators of aberrant LMNA splicing, a homogenous assay was constructed in HeLa cells that used a GFP containing minigene to report on correction of aberrant splicing in lamin A and a RFP (DsRed2) to report on cell viability, uniformity and nonspecific effects on the assay signal. This assay was adapted to laser-scanning microplate cytometry (Acumen, TTP Labtech) where miniaturization of the assay to a 1,536-well plate format was possible. Select compounds active in the primary screen (AID 1487) were chosen for confirmation based on potency, efficacy, SAR and activity in other assays in PubChem and at NCGC. References: Bowen, W. P.; Wylie, P. G. Application of Laser-Scanning Fluorescence Microplate Cytometry in High Content Screening. Assay Drug Dev Technol 2006;4:209-221. Scaffidi P, Misteli T. Reversal of the cellular phenotype in the premature aging disease Hutchinson-Gilford progeria syndrome. Nat. Med. 2005;11:440-445.
NCGC Assay Protocol Summary: Reagents/Controls: Stable clones expressing DsRed2 and lamin A-EGFP were generated by Cell and Molecular Technologies in S3 HeLa cells. HeLa cells were prepared for the assay when they were 70-90% confluent. The cells were counted and resuspended in Opti-MEM I (no phenol red; Gibco), 2% FBS, 1% penicillin/ streptomycin (Gibco) at concentration of 120 cells/uL concentration. The suspension was passed through a Falcon basket filter with pore size 40um (Beckton Dickson). Control titrations: column […] 1536-well plate contained a sixteen point titration (1:2 dilutions) in duplicate of ancitabine (Sigma: A8598) beginning at 40 uM final concentration. Column 2 contained a sixteen point titration (1:2 dilutions) of cycloheximide beginning at 1.4 mM final concentration. Column 3 contained ancitabine at 40 uM and column 4 contained was the vehicle control (0.5% DMSO final concentration). Assay Steps: 5 uL of HeLa cells were plated in Aurora LoBase black clear bottom (cyclic-olefin polymer) 1536-well plates at a final density of 600 cells/well. Controls and library compounds were added with a 1536-well pin array using the Kalypsys pin-tool. The plates were then incubated for 48 hrs in a cell-culture incubator (37 °C; 5% CO2, 98% humidity). Following incubation the plates were read on the Acumen Explorer using the 488 nm laser. Data was collected on objects between 10 and 100 um in size. Cell objects were defined by a 15 um width x 10 um depth filter. The ratio of the total object intensity in PMT1 (500-530 nm emission; GFP) over PMT3 (575-640 nm emission; RFP) was calculated for analysis. Keywords: NIH Roadmap, MLSCN, MLI, MLSMR, qHTS, NCGC, lamin A, Progeria, RNA splicing.

| SMILES | RFP activity [%] | outcome | ratio activity [%] |
| --- | --- | --- | --- |
| CN1C(=O)CCS(=O)(=O)[C@@H]1c1ccc(Cl)cc1 | -19.9 | inactive | -2.66 |
| c1ccc(C2OCCN3CCCCC23)cc1 (stereo unspecified) | -2.54 | inactive | -7.51 |
